# Reference: PubChem BioAssay (NCATS)
# Results filed as inconclusive are left out. Values without a mark were called inactive. Activity calls are given as the source filed them. Calls follow the shape of the dose curve; as a rule, active = well fitted inhibition curve with a large enough effect; inconclusive = small, poorly fitted or top-dose-only effect; inactive = flat fitted curve, though single readings scatter.
# Assays:
# [1] = test system: HACAT; assay: qHTS assay to identify novel small-molecules to repurpose for Merkel cell carcinoma treatment (AID 1296009); settings: MCC and control cell lines, CellTiter-Glo viability, 72 h; series mostly up to 44.8 µM
# Summary of the method: (§1)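 qHTS format: cells treated with library compounds in DMSO across 8 (NPC) or 11 (MIPE) concentrations. Readout after 72 hr at 37 degree celsius was CellTiter-Glo luminescence.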
# [2] = test system: NIH3T3; assay: Cytotoxic Profiling of Annotated Libraries Using Quantitative High-Throughput Screening (AID 1296008); settings: Five cell lines viability, CellTiter-Glo ATP luminescence, 48-72 h; max response: hits give low values; as to max response: % is scaled to controls: 0 for no effect and ±100 for the full control effect
# Summary of the method: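 Compounds were pin-transferred onto cells and incubated 48 or 72 hr at 37 degree Celsius, 95% humidity. CellTiter-Glo was added, plates sat 10 min at room temperature, then ATP-coupled luminescence was imaged as the viability read-out.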
# [3] = test system: HEK293T; assay: qHTS assay to identify novel small-molecules to repurpose for Merkel cell carcinoma treatment (AID 1296009); settings: MCC and control cell lines, CellTiter-Glo viability, 72 h; at 44.8 µM (top of the series) unless noted
# Summary of the method: as §1
# [4] = test system: NIH3T3; assay: as above; settings: MCC and control cell lines, CellTiter-Glo viability, 72 h; at 44.8 µM (top of the series) unless noted
# Summary of the method: as §1
# Also: nearly all actives have a fitted effect of over 60% in size.
# Potency is read from the fitted curve at half-maximal effect.
smiles,measurement,setting,value
C/C=C/c1ccc2c(c1)[C@@H](C)[C@H](c1ccc(O)cc1)O2,Potency,[1],inactive
O=C1NC(Cc2c[nH]c3ccccc23)C(=O)NC1Cc1cnc[nH]1 (centres undefined),Potency,[1],inactive
CC1(C)CC[C@]2(C(=O)O[C@@H]3O[C@H](CO)[C@@H](O)[C@H](O)[C@H]3O)CC[C@]3(C)C(=CCC4[C@@]5(C)CC[C@H](O[C@@H]6O[C@H](C(=O)O)[C@@H](O)[C@H](O)[C@H]6O)C(C)(C)C5CC[C@]43C)C2C1 (some centres undefined),max response,[2],-3.14%
same,outcome,[1],inactive [at 9.27 µM]
Cc1ccc(C)c(OCCn2cc(C(=O)O)c3ccccc32)c1,max response,[2],4.52%
same,Potency,[1],inactive
Oc1ccc2nc(CN3CCC(Cc4ccccc4F)CC3)[nH]c2c1,max response,[2],-12%
same,Potency,[1],inactive
O=S(=O)(c1ccccc1)c1cnc2c(N3CCNCC3)cccc2c1,max response,[2],-14.1%
same,Potency,[1],inactive
Cc1cc(C)c(CNC(=O)c2cc(-c3ccc(CN4CCOCC4)cc3)cc3c2cnn3C2CCCC2)c(=O)[nH]1,max response,[2],-0.531%
same,Potency,[1],inactive
C[C@@H]1CC[C@]2(C(=O)O[C@@H]3O[C@H](CO)[C@@H](O)[C@H](O)[C@H]3O)CC[C@]3(C)C(=CCC4[C@@]5(C)C[C@@H](O)[C@H](O)[C@](C)(C(=O)O)C5CC[C@]43C)[C@@H]2[C@]1(C)O (some centres undefined),max response,[2],0.619%
same,Potency,[1],inactive
CN1C2CCC1CC(OC(=O)[C@H](CO)c1ccccc1)C2 (some centres undefined),max response,[2],-25.3%
same,Potency,[1],inactive
Nc1nc2c(c(N3CCNCC3)n1)CCC1=C2[C@@H]2CCCC[C@@H]2O1,max response,[2],-4.38%
same,Potency,[1],inactive
O=C(Nc1nc2ccccc2n1CCc1ccccc1)c1ccccc1,max response,[2],-1.28%
same,Potency,[1],inactive
CN1CCN(C(=O)c2ccc3cc(CCNc4ncnc5ccc(C#N)cc45)ccc3c2)CC1,max response,[2],-2.38%
same,Potency,[1],inactive
COc1cc(OC)c(/C=C/S(=O)(=O)Cc2ccc(OC)c(NCC(=O)O)c2)c(OC)c1,Potency,[2],0.146 µM (active)
same,Potency,[1],inactive
CC(C)=C/C=C\[C@H](C)[C@H]1CC[C@]2(C)C[C@@H]3C(C)=CC(=O)C3/C(CO)=C\C[C@@H]12 (some centres undefined),max response,[2],3.13%
same,Potency,[1],inactive
COC(=O)C1=CO[C@@H](O[C@@H]2O[C@H](CO)[C@@H](O)[C@H](O)[C@H]2O)[C@H]2[C@@H]1C=C[C@@]21C=C([C@H](C)O)C(=O)O1,max response,[2],3.5%
same,Potency,[1],inactive
CN(C)C(=O)NC1CCC(CCN2CCN(c3cccc(Cl)c3Cl)CC2)CC1 (centres undefined),max response,[2],-6.34%
same,outcome,[1],inactive [at 9.27 µM]
C=C1CCC[C@]2(C)CC[C@@H](C(=C)C(=O)O)[C@H](O)[C@@H]12,max response,[2],-0.289%
same,Potency,[1],inactive
C[C@@H]1CCN(C(=O)N2CCCC2)C[C@@H]1N(C)c1ncnc2[nH]ccc12,max response,[2],-9.02%
same,Potency,[1],inactive
O=C(O)CCCCCC[C@H]1C(=O)NC(=O)N1CC[C@@H](O)C1CCCCC1,max response,[2],-5.35%
same,Potency,[1],inactive
COc1cc(/C=C/C=O)cc(OC)c1O[C@@H]1O[C@H](CO)[C@@H](O)[C@H](O)[C@H]1O,max response,[2],-71.2%
same,Potency,[1],inactive
C=C1C(OC2OCC(O)C(O)C2O)CC2C(C)(C)C(O)CCC2(C)C1CC/C(C)=C\CO (centres undefined),max response,[2],1.42%
same,Potency,[1],inactive
C=C(C(=O)OC)C1C(O)CC2(C)C(O)CCC(=O)C2C1O (centres undefined),max response,[2],3.84%
same,Potency,[1],inactive
O=C(O[C@H]1[C@@H]2C=CO[C@@H](O[C@@H]3O[C@H](CO)[C@@H](O)[C@H](O)[C@H]3O)[C@@H]2[C@@]2(CO)O[C@@H]12)c1ccccc1,max response,[2],-6.96%
same,Potency,[1],inactive
Cc1noc(=O)c2ccc(NC(=O)C(O)(CC(C)(C)c3cccc4c3OCC4)C(F)(F)F)cc12 (centres undefined),max response,[2],-1.29%
same,Potency,[1],inactive
CC1=C2C(O)C(=O)OC(c3ccoc3)C2(C)CCC1O (centres undefined),max response,[2],3.37%
same,Potency,[1],inactive
COc1ncc2cc(C(=O)Nc3cc(C(=O)NCc4cccc(Cl)c4)ccc3Cl)c(=O)[nH]c2n1,max response,[2],-0.237%
same,Potency,[1],inactive
CNC(=O)c1ccccc1Nc1nc(Nc2ccc3c(c2OC)CCCC(N2CCN(CCO)CC2)C3)ncc1Cl (centres undefined),Potency,[2],9.2 µM (active)
same,Potency,[1],5.8 µM (active)
OCC1OC(Oc2cc(O)cc(/C=C/c3ccc(O)cc3)c2)C(O)C(O)C1O (centres undefined),max response,[2],-0.337%
same,Potency,[1],inactive
CC1(C)CCCC2(C)C1CC(=O)C13CC(CCC12)C(O)(CO)C3 (centres undefined),max response,[2],2.51%
same,Potency,[1],inactive
CS(=O)(=O)c1ccc(-c2nnc(/C=C/c3nnc(-c4ccc(C#N)cc4)o3)n2-c2ccccc2Cl)nc1,max response,[2],-6.1%
same,Potency,[1],inactive
COC(=O)C12C(=O)C(C)=C(O)C1(C)C(C)=CC1C3(CO)CCC(O)C(C)(C)C3CCC12C (centres undefined),max response,[2],-3.91%
same,Potency,[1],inactive
CC1(C)CC[C@]2(C(=O)O[C@@H]3O[C@H](CO)[C@@H](O)[C@H](O)[C@H]3O)CC[C@]3(C)C(=CCC4[C@@]5(C)CC[C@H](O[C@@H]6O[C@H](C(=O)O)[C@@H](O)[C@H](O)[C@H]6O)[C@@](C)(CO)C5CC[C@]43C)C2C1 (some centres undefined),max response,[2],-2.22%
same,outcome,[1],inactive [at 9.27 µM]
C=CC(C)(C)c1[nH]c2cc3c(cc2c1CC1NC(=O)C2=CCCN2C1=O)C=CC(C)(C)O3 (centres undefined),max response,[2],-5.01%
same,Potency,[1],inactive
Cc1ccc(S(=O)(=O)n2ccc(-c3c(-c4ccc(Cl)cc4)noc3C)n2)cc1,max response,[2],-14.9%
same,Potency,[1],inactive
Cc1cc(OCc2nc(-c3ccccc3Cl)cs2)ccc1OCC(=O)O,max response,[2],4.72%
same,Potency,[1],inactive
COc1c2c(c(C)c3c1C(=O)OC3)OC1(C)CC(O)C34OC(OC)(CC(OC(C)=O)C3(C)C1C2)OC4(C)C (centres undefined),max response,[2],-0.676%
same,Potency,[1],inactive
CC(C)(O)C1CCC(C)(C2CCC3(C)C4CCC5C(C)(C(=O)OC6OC(CO)C(O)C(O)C6O)C(O)CC(O)C56CC46CCC23C)O1 (centres undefined),max response,[2],-1.85%
same,Potency,[1],inactive
C=CC1C(OC2OC(CO)C(O)C(O)C2O)OC=C(C(=O)OC)C1CC(=O)OCC1C(C)C(O)CC1C(CO)COC(=O)CC1C(C(=O)O)=COC(OC2OC(CO)C(O)C(O)C2O)/C1=C\C (centres undefined),max response,[2],-19.3%
same,outcome,[1],inactive [at 9.27 µM]
CC(C)=CCC/C(C)=C/CO[C@@H]1O[C@H](CO)[C@@H](O)[C@H](O)[C@H]1O,max response,[2],-9.17%
same,Potency,[1],inactive
C=C(C)C1CCC(C)C12CC(O)C1(C)OC1C2OC(=O)C(N)CCC(=O)O (centres undefined),max response,[2],4.47%
same,Potency,[1],inactive
COc1c(/C=C/C(C)(C)O)ccc2c1C(=O)OCc1cc(C)cc(O)c1O2,max response,[2],2.57%
same,Potency,[1],inactive
CC1=CC(=O)CC(C)(C)[C@H]1/C=C/C(CO)O[C@@H]1O[C@H](CO)[C@@H](O)[C@H](O)[C@H]1O (some centres undefined),max response,[2],-2.41%
same,Potency,[1],inactive
O=C(O)Cc1cn(C2OCC(O)C(O)C2O[C@@H]2O[C@H](CO)[C@@H](O)[C@H](O)[C@H]2O)c2ccccc12 (some centres undefined),max response,[2],2.49%
same,Potency,[1],inactive
COC(=O)C1=CO[C@@H](O[C@@H]2O[C@H](CO)[C@@H](O)[C@H](O)[C@H]2O)C2C1C(=O)C[C@H]2C (some centres undefined),max response,[2],2.63%
same,Potency,[1],inactive
COc1ccc([C@@]2(O)c3c(ccc(CC=C(C)C)c3O)NC(=O)[C@@H]2OC)cc1,max response,[2],4.4%
same,Potency,[1],inactive
same,outcome,[3],inactive
C/C=C/C=C/C(O)=C1\C(=O)[C@]2(C)C3C(C(=O)CC/C=C/C)=C(O)C4(C)C1[C@]1(C)O[C@@]4(O)[C@@]3(C)O[C@@]12O,max response,[2],1.07%
same,Potency,[1],inactive
CC(C)S(=O)(=O)N[C@H]1CCOC[C@@H]1c1ccc(-c2ccc(C#N)s2)cc1,max response,[2],-6.39%
same,Potency,[1],inactive
C[C@@H]1O[C@@H](O[C@@H]2[C@@H](O)[C@@H](O[C@]3(CO)O[C@H](CO)[C@@H](O)[C@@H]3OC(=O)/C=C/c3ccc(O)cc3)O[C@H](CO)[C@H]2OC(=O)/C=C/c2ccc(O)cc2)[C@H](O)[C@H](O)[C@H]1O[C@@H]1O[C@@H](C)[C@H](O[C@@H]2OC[C@](O)(CO)[C@H]2O)[C@@H](O)[C@H]1O,max response,[2],-0.786%
same,outcome,[1],inactive [at 9.27 µM]
same,outcome,[3],inactive [at 9.27 µM]
CC1(C)CCC(C)(C)c2cc(C3(c4ccc(C(=O)O)cc4)OCCO3)ccc21,max response,[2],-24.2%
same,Potency,[1],inactive
COc1cc2c(c(OC)c1CC=C(C)C)C[C@H](c1ccc(O)cc1O)CO2,max response,[2],0.487%
same,Potency,[1],inactive
COc1cc(C(=O)OC[C@H]2O[C@@H](Oc3ccccc3/C=C/C(=O)O)[C@H](O)[C@@H](O)[C@@H]2O)cc(OC)c1OC,max response,[2],0.074%
same,Potency,[1],inactive
COc1ccc(-c2cnc3ccc(NCc4ccc(S(N)(=O)=O)cc4)nn23)cc1OC,max response,[2],-14%
same,Potency,[1],inactive
CCN(Cc1cccnc1)C(=O)CN(c1ccc(OC)nc1)S(=O)(=O)c1ccccc1C,outcome,[2],inactive
same,Potency,[1],inactive
same,outcome,[3],inactive
same,outcome,[4],inactive
C[C@@]12CC[C@@H]3[C@@](CC[C@H]4[C@@]3(C)CCC[C@@]4(C)C(=O)O)(CC1=O)C2,max response,[2],-5.17%
same,Potency,[1],inactive
C=C(C(=O)O)[C@H]1C[C@]2(C)[C@@H](O)CC[C@]23O[C@H]1C[C@@H]3C,max response,[2],-13.7%
same,Potency,[1],inactive
Cc1ccccc1NC(=O)Nc1ccc(CC(=O)N(C)[C@@H](CC(C)C)C(=O)NCC[C@H](NC(=O)[C@@H]2CCCN2S(=O)(=O)c2cc(Cl)cc(Cl)c2)C(=O)O)cc1,max response,[2],-5.85%
same,Potency,[1],inactive
same,outcome,[3],inactive [at 17.4 µM]
CC12CCC(OC3OC(CO)C(O)C(OC4OC(CO)C(O)C(O)C4O)C3O)CC1=CCC1C2CCC2(C)/C(=C3/COC(=O)C3)CCC12O (centres undefined),max response,[2],-3.87%
same,Potency,[1],inactive
N#Cc1cc(F)cc(-c2nc(-c3ccccn3)no2)c1,max response,[2],-10.9%
same,Potency,[1],inactive
